Test results: PubChem BioAssay AID720518 (National Center for Advancing Translational Sciences (NCATS), 2013)
Records with an inconclusive call do not appear. Unmarked numbers belong to inactive results. The call rests on the fitted dose curve.

Experiment: qHTS for Inhibitors of Cell Surface uPA Generation: Wild-type Protective Antigen (WT-PrAg) Counterscreen for Cherry-picked Compounds; further: 0% is about no effect
Settings: cells, WT protective antigen toxicity counterscreen; series mostly up to 115 µM; activity (protection): at the top concentration

Structure (SMILES)	activity (protection) [%]
CCOCCOc1cc(NCc2ccccc2)c2ncn(C(C)C)c2c1	-2.32
COc1ccc(CCNC(=O)Cn2c(=O)n(-c3cc(F)ccc3F)c(=O)c3sccc32)cc1OC	1.12
CCC1(CC)NC(=O)N(CC(=O)OCC(=O)c2cc(C)c(C)cc2C)C1=O	-0.796
CS/C(=C\[N+](=O)[O-])Nc1ccccc1	-2.26
COc1ccc(C[C@@H]2OC3(C=CC(=O)C=C3)O[C@H]2Cc2ccc(OC)cc2)cc1	-2.08
CCN(CC)S(=O)(=O)c1ccc(C(=O)Nc2cccc(C)c2)cc1	-2.04
CCC1(C)NC(=O)N(CC(=O)Nc2sc3c(c2C(N)=O)CCC3)C1=O (stereo not drawn)	6.41
CCc1ccccc1N(CC(=O)N1CCCC1)S(C)(=O)=O	1.14
Cc1nc(C(=O)N2CCC(n3nccc3NC(=O)Nc3ccccc3Cl)CC2)cs1	-1.86
Brc1ccsc1/C=N/Nc1ccccc1	3.32
CCOc1ccc(C2(C)CC(=O)N(C)C2=O)cc1 (stereo not drawn)	-1.37
Oc1c(N=NC(=S)Nc2ccccc2F)c2ccccc2n1Cc1ccccc1Cl	-0.848
COc1ccc(C(c2sc3nc(C)nn3c2O)N2CCC(C(N)=O)CC2)cc1OC (stereo not drawn)	-1.53
CC(=O)n1cc(/C=N/NC(=O)c2ccc([N+](=O)[O-])cc2)c2ccccc21	-1.78
Cc1ccc2cc(C=O)c(Cl)nc2c1	-0.682
COc1cccc(NC(=S)NCc2ccc3c(c2)cc(C)n3C)c1	-1.73
CS(=O)(=O)c1ccc(Cl)c(NC(=O)COC(=O)CNC(=O)c2cccs2)c1	-0.596
C=CCOC(=O)C1=C[C@H](c2ccc(C(F)(F)F)cc2)[C@@H](CCCO)[C@H](OCC)O1	-1.89
